Results from PubChem BioAssay.
Active and inactive are the calls of the source. How the calls were made is not given here.

experiment: inhibition of 3D7 malaria parasite growth – strain 3D7 (AID 2306);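 further: 0% = DMSO wells and 100% = chloroquine plus artemisinin control wells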; conditions: P. falciparum 3D7 erythrocytic growth, LDH absorbance, 72 h; at 2 µM; stronger effect = higher value

Structure (SMILES)	growth inhibition
Cc1[nH]c(C)c(-c2ccc(OCc3cc(C(F)(F)F)cc(C(F)(F)F)c3)nc2)c(=O)c1Cl	98% (active)
COc1cc(C)c(NC(=O)c2cccc3c(=O)c(C)c(-c4ccccc4)oc23)cc1OC	86% (active)
Cc1c(CNCCCNc2cc(=O)c3ccccc3[nH]2)sc(C(F)F)c1Br	98% (active)
C[C@@H](C(N)=O)N1CCCCC1c1ccc(OCc2cccc(F)c2)cc1 (some centres not stated)	84% (active)
O=[N+]([O-])c1ccc2c(-c3ccccc3)c(-c3ccccc3)n(O)c2c1	97% (active)
CN1CCC(c2c[nH]c3ccc(NC(=O)Nc4ccc(-c5ccncc5)cc4Cl)cc23)CC1	100% (active)
O=C(Nc1ccc(Cl)c(Cl)c1)N1CCc2cc3nccc(N4CCN5CCC[C@H]5C4)c3cc21	100% (active)
CNC(=O)c1cnc(Nc2ccc(OCC(O)CN(C)C)cc2)nc1Nc1cccc(OC)c1 (configuration not stated)	103% (active)
CC(=O)Nc1ccc(CN(Cc2ccc(OC(C)(C)C)cc2)Cc2ccc3c(c2)OCCO3)cc1	91% (active)
O=C(NCC1CCC(C(=O)NCc2cccc(C(F)(F)F)c2)CC1)c1ccc(O)c(-c2ccc(Cl)c(Cl)c2)c1 (configuration not stated)	98% (active)
CC1(C)N=C(N)N=C(N)N1c1ccc(Cl)c(Cl)c1	95% (active)
CCOc1ccc(-c2cc3nc(C4CCNCC4)c(C(=O)Nc4ccc(C)cc4Cl)cn3n2)cc1	95% (active)
O=C(/C=C/c1ccc(Cl)c(Cl)c1)NCCCCCN1CCCC(C(=O)Nc2cccc(Cl)c2)C1 (configuration not stated)	99% (active)
N#Cc1cccc(-c2cccc(C(=O)NC3CCC(CCN4CCc5ccc(C#N)cc5CC4)CC3)c2)c1 (configuration not stated)	99% (active)
COc1cccc2c(NCc3ccccc3)nc(NCCCN3CCCCC3C)nc12 (configuration not stated)	90% (active)
COc1cc(C=CC(=O)N2CCC(CCN3CCC(c4c[nH]c5ccccc45)CC3)CC2)cc(OC)c1	92% (active)
Cc1cc(Cl)ccc1OC(C)C(=O)N1CCc2ccccc21 (configuration not stated)	94% (active)
Cc1nc(-c2cccc(Nc3nccc(NCC(O)c4ccccc4)n3)c2)cs1 (configuration not stated)	99% (active)
CC(C)(C)c1ccc(S(=O)(=O)Nc2ccccc2Cn2nc(N3CCNCC3)ccc2=O)cc1	98% (active)

Structure (SMILES)	growth inhibition
CCn1ccc2c(N3CCCS3(=O)=O)cc(C(=O)N[C@@H](Cc3ccccc3)[C@H](O)CNC(C)(C)CCCC(C)C)cc21	97% (active)
O=C(CC(=O)C(F)(F)F)c1ccccc1[N+](=O)[O-]	97% (active)
CCOc1ccc(Br)cc1/C=C/C(=O)Nc1ccc2c(c1)CN(C)CCC2	97% (active)
COc1ccc2nccc(NN=Cc3ccccc3)c2c1	101% (active)
CN(C(=O)/C=C/c1cc(C(F)(F)F)ccc1F)C1CCN(CCCCCNC(=O)/C=C/c2ccc(Cl)c(Cl)c2)CC1	101% (active)
Nc1cnc(C#Cc2cc3ncnc(N(CCN4CCOCC4)c4ccc(OCc5cccc(F)c5)c(Cl)c4)c3s2)cn1	87% (active)
Cc1nnsc1C(=O)Nc1ccc(-c2cccc(-c3nc4c(C)cccc4[nH]3)c2)cc1	98% (active)
O=[N+]([O-])c1ccc(C(O)CNCCc2ccccc2)cc1OCc1ccccc1 (configuration not stated)	94% (active)
COc1cc2ccccc2c(OC)c1CCNCCCCNCCc1c(OC)cc2ccccc2c1OC	99% (active)
COc1ccc(Cl)cc1N1CCN(CCCNC(=O)c2ccc(-c3nc4cc(Cl)c(F)cc4[nH]3)c(F)c2)CC1	101% (active)
c1ccc2c(c1)CN(Cc1cc3ccccc3[nH]1)CC1(CCN(Cc3c[nH]c4cnccc34)CC1)O2	101% (active)
Oc1ccc(CCNc2nc(NCCCOc3cccc(CN4CCCCC4)c3Cl)nc(N3CCNCC3)n2)cc1	102% (active)
O=C(CC1CCCC1)Nc1ccc2c(c1)CCC2	93% (active)
CCN1CCN(C(=O)NC(C(=O)N(C)Cc2ccc(-c3ccc(C(F)(F)F)cc3)cc2)c2cccs2)C(=O)C1=O (configuration not stated)	99% (active)
Oc1c(CN2CCC(Cc3ccccc3)CC2)cc(Cl)c2cccnc12	96% (active)
C=C[C@]1(C)C[C@@H](OC(=O)NC(=O)CCCS(=O)(=O)c2nnc(C)s2)[C@]2(C)[C@H](C)CC[C@]3(CCC(=O)[C@H]32)[C@@H](C)[C@@H]1O	94% (active)
COc1c(C2CCN(CCCCNC(=O)c3ccc(-c4ccc(C(=O)C(F)(F)F)cc4)cc3)CC2)ccc2c1CCCC2	81% (active)
O=C(NC1CCCc2ccccc21)C1CCCN(C(=O)c2ccc(O)c(-c3ccc(Cl)c(Cl)c3)c2)C1 (configuration not stated)	88% (active)
